VDR inh: inhibitors of human vitamin D receptor; VDR-SRC2-3 peptide fluorescence polarization, 2 h; Potency, µM, actives largely listed as inhibitors; 400,000 compounds, 0.93% hits
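Compounds are added to VDR with labelled SRC2-3 coactivator peptide and held 2 h at room temperature. Inhibition of the VDR–peptide interaction is then read as a change in fluorescence polarization.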
TDP1 cell noCPT: qHTS for Inhibitors of human tyrosyl-DNA phosphodiesterase 1 (TDP1): qHTS in cells in absence of CPT. 420,000 compounds, 15% hits. DT40 Tdp1-/- hTDP1 cells, no CPT, ATP luminescence, 48 h. Potency, µM (doses to about 46.2 µM), hits mostly inhibitors; note: nearly all actives have a fitted effect of over 55% in size
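Growth of hTDP1-complemented DT40 Tdp1-knockout cells is measured by ATP luminescence after at least 48 hr compound exposure at 37 °C, with DMSO substituting for the 20 nM CPT used in the parallel screen.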
TDP1 inh: blocks human tyrosyl-DNA phosphodiesterase 1. Potency, µM (doses to about 130 µM), actives largely listed as inhibitors. recombinant TDP1, AlphaScreen DNA substrate cleavage. 350,000 compounds, 0.28% hits. Q9NUW8; note: nearly all actives have a fitted effect of over 40% in size
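Recombinant E. coli-expressed Tdp1 (1 nM) preincubated with compound 15 min at RT, then 5'-biotin/3'-phosphotyrosine-FITC DNA substrate (15 nM) added for 5 min. AlphaScreen beads (10 ug/ml) added, 10 min RT; tyrosine-FITC cleavage read as signal loss.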
GCN5L2 inh: GCN5L2 (KAT2A) acetyltransferase inhibition. Potency, µM (doses to about 58.9 µM), usual class: inhibitors. GCN5L2 HAT assay, ThioGlo1 CoA-SH fluorescence. AID 504327. 390,000 compounds, 0.21% hits. Q92830
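Titration-based screen in which CoA formation is detected via maleimide probe ThioGlo1 (50uM) turning fluorescent on thiol reaction; substrates H3(1-25) 75uM and acetyl-CoA 70uM, GCN5L2 20nM, 20 min incubation at room temperature.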
PLK1 PBD block: inhibitors of human PLK1 polo-box domain binding. P53350. Plk1 PBD binding of FITC phosphopeptide, fluorescence polarization. Potency, µM, hits mostly inhibitors. 360,000 compounds, 2.8% hits; note: series mostly up to about 57 µM; nearly all actives have a fitted effect of over 65% in size
Target sequence (P53350 whole entry, looked up, the tested form may be a part): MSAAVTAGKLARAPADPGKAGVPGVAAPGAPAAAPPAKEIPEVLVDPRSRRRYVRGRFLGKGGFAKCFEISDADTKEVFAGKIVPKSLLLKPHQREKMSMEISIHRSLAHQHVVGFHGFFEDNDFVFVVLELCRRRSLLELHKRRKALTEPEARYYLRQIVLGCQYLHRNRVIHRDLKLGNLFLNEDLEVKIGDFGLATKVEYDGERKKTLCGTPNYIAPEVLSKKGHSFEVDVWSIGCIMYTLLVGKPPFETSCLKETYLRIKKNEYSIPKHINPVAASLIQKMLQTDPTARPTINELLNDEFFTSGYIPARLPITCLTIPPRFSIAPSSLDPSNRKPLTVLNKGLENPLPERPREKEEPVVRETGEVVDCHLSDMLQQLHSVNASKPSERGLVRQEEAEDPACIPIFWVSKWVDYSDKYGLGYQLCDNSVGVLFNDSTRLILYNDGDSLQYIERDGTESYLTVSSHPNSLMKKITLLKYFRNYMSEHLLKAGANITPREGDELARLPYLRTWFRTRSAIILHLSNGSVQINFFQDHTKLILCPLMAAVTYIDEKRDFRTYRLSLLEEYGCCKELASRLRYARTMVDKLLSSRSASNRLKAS
DT40 TDP1 CPT: DT40-hTDP1 cell growth loss with CPT; chicken DT40 Tdp1-/-;hTDP1 cells + 20 nM CPT, ATP luminescence, 48 h; 420,000 compounds, 12% hits; Potency, µM (titrated, usually from 46.2 µM), hits mostly inhibitors; AID 686979; note: nearly all actives have a fitted effect of over 55% in size
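Chicken DT40 Tdp1-/- cells complemented with human TDP1, 400 cells/well, exposed to compounds plus 20 nM camptothecin for at least 48 h at 37 C; viability read as ATP content by CellTiter-Glo luminescence.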
A number is an active result; 0 = inactive; ? = inconclusive; - = no result given; [ ] = another dose, or the depositor's remark. Rows were chosen to be rich in hits. Some 18% of all compounds tested hit in one or more screens of this group. Calls come from the whole dose curve; as a rule, active = well fitted curve in the direction sought with a large enough effect; inconclusive = small, poorly fitted or top-dose-only effect, or another doubt; inactive = no such curve, though single readings can be large; an effect the other way counts as inactive or inconclusive.

SMILES	VDR inh	TDP1 cell noCPT	TDP1 inh	GCN5L2 inh	PLK1 PBD block	DT40 TDP1 CPT
CCN(CC)CCN(C(=O)CCOc1ccccc1)c1nc2c(F)cc(F)cc2s1	0	18.4µM	0	0	0	?
O=C1CCCC2=C1C(c1cccs1)n1nc(SCc3ccccc3F)nc1N2 (centres undefined)	0	23µM	0	0	0	12µM
Oc1ccc(Nc2ccccc2F)c2cccnc12	-	-	0	-	-	-
COc1ccc(CN2CCNC(=O)C2CC(=O)N(C)Cc2nccs2)c(OC)c1 (centres undefined)	0	0	0	0	27µM	?
COc1ccc(C2c3c(nc(Cc4ccccc4)[nH]c3=O)Oc3ccc4ccccc4c32)cc1OC (centres undefined)	-	-	0	-	-	-
CN(C)S(=O)(=O)c1cccc(NC(=O)COc2ccc(C(=O)c3ccccc3)cc2)c1	0	16µM	-	0	0	18µM
COc1cccc(CNC(=O)c2cccc(S(=O)(=O)N3CCN(c4ccc(F)cc4)CC3)c2)c1	0	?	-	0	0	?
Cc1ccc(NC(=S)NCc2cccs2)cc1	0	?	0	0	0	0
Cc1ccc(OCC(=O)NNC(=S)NC(=O)C2CCCCC2)c(C)c1	0	20.6µM	0	0	0	?
CCc1ccccc1N1C(=O)CN(Cc2cc(OC)c(OC)c(OC)c2)C1=S	0	21µM	-	0	0	?
Cc1ccc(S(=O)(=O)N2c3ccccc3OC(C(=O)OC(C)(C)C)(C(=O)OC(C)(C)C)C2CC(=O)c2ccccc2)cc1 (centres undefined)	-	5.8µM	-	-	0	6.51µM
Cc1noc2ncnc(Sc3ccc(Br)cc3)c12	?	9.2µM	0	0	?	2.6µM
Cc1nnc(NC(=O)c2cc(-c3ccco3)nc3ccccc23)s1	-	-	0	?	-	-
OC(C[n+]1ccccc1Cl)c1ccccc1 (centres undefined)	-	0	-	-	-	0
O=C(N/N=C/c1ccc(Cl)cc1)c1cc2c(s1)-c1ccccc1CC2	0	5.17µM	0	0	0	3.66µM
Cc1cccc(Cn2c(=O)n(CCc3ccccc3)c(=O)c3c(C)c(C)sc32)c1	0	?	0	0	-	21µM
Cc1ccc(NC(=O)CSc2ncc3c(n2)-c2ccc(Cl)cc2N(C)S3(=O)=O)cc1F	0	?	0	0	-	23µM
CCCC/C=C/[C@H](c1ccccc1)[C@H](CO)Cc1cccnc1	0	16µM	0	-	0	?
Cn1c(SCc2cccc3ccccc23)nnc1-c1ccco1	0	?	0	0	0	13µM
CCOC(=O)c1sc(N(Cc2ccccc2)C(=O)COC(=O)c2ccc(O)cc2)nc1C	0	5.8µM	0	0	0	9.2µM
CCCN1C(=O)/C(=C/c2ccc(C)s2)NC1=S	0	0	0	0	0	26µM
Cc1noc(-c2ccc(N(C)Cc3ccccc3)c([N+](=O)[O-])c2)n1	0	16.4µM	0	0	-	20.6µM
O=C(NCCCl)Nc1cccnc1Cl	0	?	0	0	0	0
Cc1nc(Nc2ccccc2Br)c2nnn(Cc3ccccc3)c2n1	0	?	-	0	0	?
CCC(N)(C(=O)O)c1ccc(C(=O)O)cc1 (centres undefined)	0	0	0	0	-	?
SMILES	VDR inh	TDP1 cell noCPT	TDP1 inh	GCN5L2 inh	PLK1 PBD block	DT40 TDP1 CPT
CCC1(C)Cc2ccccc2-c2nc3n(c(=O)c21)CCS3 (centres undefined)	0	8.2µM	0	0	0	?
CCCS(=O)(=O)c1c(S(=O)(=O)CCC)c2c(C)cccn2c1C(N)=O	0	0	0	0	0	0
NC1=NC(=Nc2cccc(S(=O)(=O)N3CCOCC3)c2)c2ccccc21	?	0	0	0	0	?
CC1CC=CC2C1C(=O)N(Cc1ccccc1)C2c1ccc(C(F)(F)F)cc1 (centres undefined)	0	-	0	-	-	-
COc1ccc(Cn2c(=O)[nH]c3cc(C(=O)N4CCN(c5ccccn5)CC4)ccc3c2=O)cc1	0	23.1µM	0	0	0	14.6µM
Cc1noc(NS(=O)(=O)c2ccc(NC(=O)COc3ccccc3Br)cc2)c1C	0	?	0[12.3 µM]	0	-	?
CCCCCCc1ccc(N2C[C@H](CCCCC)[C@@H](CC(=O)NCc3ccc(OC)cc3)C2=O)cc1	0	13µM	-	0	0	?
CCOc1ccc(CNC(=O)CCCn2nc(C)c3sc4ccccc4c3c2=O)cc1	0	?	0	0	-	?
Cc1cccc(-c2c3c(=O)n(C)c(=O)n(C)c3cn2-c2ccccc2O)c1	0	0	0	0	0	?
CSCCC(N=C1NS(=O)(=O)c2ccccc21)C(=O)NCCc1ccccc1 (centres undefined)	0	0	0	0	0	0
CCOc1ccccc1/C=N/NC(=O)c1nnn(-c2nonc2N)c1CN1CCCCCC1	0	0	-	-	?	0
CCCOc1ccc(C(=O)Nc2cc3c(cc2N2CCCCC2)n(C)c(=O)n3C)cc1	0	0	0	0	-	0
COc1cc(F)c(S(=O)(=O)N2CCN(S(=O)(=O)c3cccc(N)c3)CC2)c(F)c1	-	-	0	-	-	-
COc1ccc(NC(=O)COC(=O)CCc2ccccc2)c(OC)c1	0	0	0	0	0	0
C#CCN1C(=O)C(O)(CC(=O)c2ccc(OC)c(OC)c2)c2cc(Br)ccc21 (centres undefined)	0	6.5µM	-	0	-	4.6µM
CN(CCCNC(=O)c1ccccc1F)CCCNC(=O)c1ccccc1F	0	0	-	0	0	0
CCOP(=O)(OCC)C(Nc1ccccc1)c1cccnc1 (centres undefined)	0	0	0	0	0	0
Cc1cc(C(=O)N/N=C/c2ccc3c(c2)OCO3)c2ccccc2n1	0	2.1µM	0	0	0	2.3µM
CC1CCN(Cc2c(C(=O)N/N=C/c3cccc(C(F)(F)F)c3)nnn2-c2nonc2N)CC1	0	14.6µM	0	0	0	14.6µM
CCOC(=O)N1CCN(C(=O)CN(Cc2ccc(Cl)cc2)S(C)(=O)=O)CC1	0	0	0	0	0	0
CSCCC(N=C(NS(=O)(=O)c1ccc(C)cc1)c1ccccc1)C(=O)O (centres undefined)	0	0	-	0	0	0
COc1ccc(C2=NN(C(=O)CSc3nc4ccccc4s3)C(c3ccc(F)cc3)C2)cc1 (centres undefined)	0	?	0	0	0	21µM
Cc1cnc(CNc2ncncc2-c2ccccc2C)cn1	0	?	-	0	-	0
Cc1c(C(=O)N2CCCCCC2)c(S(=O)(=O)N(Cc2ccccc2)C(C)(C)C)c(C)n1C	0	21µM	0	0	-	?
COc1cc(OC)c(C2Nc3ccccc3-c3nnc(SCc4ccccc4)nc3O2)cc1OC (centres undefined)	0	?	-	0	-	?
SMILES	VDR inh	TDP1 cell noCPT	TDP1 inh	GCN5L2 inh	PLK1 PBD block	DT40 TDP1 CPT
Cc1ccc(NC(=O)Cn2c(=O)n(CC3CCC(C(=O)NC(C)C)CC3)c(=O)c3sccc32)cc1 (centres undefined)	0	?	0	0	-	?
CC(=O)O[C@@]1(C(C)=O)CCC2C3CC(C)C4=CC(=O)CC[C@@]4(C)C3CC[C@]21C (some centres undefined)	?	-	0	0	-	-
COc1ccc(OC)c(C2(O)CSC(=Nc3cccnc3)N2Cc2ccco2)c1 (centres undefined)	0	18µM	0	0	0	15µM
COCCNc1nc(CSc2ccccc2)nc2sc(C)c(C)c12	0	?	?	0	0	?
CCOC(=O)c1c(C)[nH]c(C(=O)OCC(=O)c2ccc3c(c2)NC(=O)CO3)c1C	?	0	-	0	0	0
Nc1cc(N)cc(-c2nc3ccccc3[nH]2)c1	0	18µM	0	0	0	10µM
CCS(=O)(=O)Nc1ccc(C2=NN(C(=O)c3ccco3)C(c3ccco3)C2)cc1 (centres undefined)	0	4.1µM	0	0	0	4.6µM
